Measurements reported in PubChem BioAssay AID2588 (National Center for Advancing Translational Sciences (NCATS), 2010).
Several values for one entry are separate records, joined by “and”; a condition that tells them apart may be missing. Equal entries are not always repeated. Results filed as inconclusive are left out. Unmarked numbers belong to inactive results. Activity calls are given as the source filed them. Calls come from the whole dose curve; as a rule, active = well fitted inhibition curve with a large enough effect; inconclusive = small, poorly fitted or top-dose-only effect, or effect the other way; inactive = flat fitted curve, though single readings scatter.

What follows are molecules tested against Lysosomal acid glucosylceramidase (Homo sapiens) (UniProt P04062) (assay: qHTS Assay for Inhibitors and Activators of N370S glucocerebrosidase as a Potential Chaperone Treatment of Gaucher Disease: Activity in Non-Mutant Spleen Homogenate Using a Red Fluorescent Substrate). Settings: red fluorogenic substrate GCase activity; series mostly up to 50.2 µM; activity change, negative = inhibition: at the top concentration.
Sequence of Lysosomal acid glucosylceramidase (Homo sapiens) (P04062 whole entry, looked up): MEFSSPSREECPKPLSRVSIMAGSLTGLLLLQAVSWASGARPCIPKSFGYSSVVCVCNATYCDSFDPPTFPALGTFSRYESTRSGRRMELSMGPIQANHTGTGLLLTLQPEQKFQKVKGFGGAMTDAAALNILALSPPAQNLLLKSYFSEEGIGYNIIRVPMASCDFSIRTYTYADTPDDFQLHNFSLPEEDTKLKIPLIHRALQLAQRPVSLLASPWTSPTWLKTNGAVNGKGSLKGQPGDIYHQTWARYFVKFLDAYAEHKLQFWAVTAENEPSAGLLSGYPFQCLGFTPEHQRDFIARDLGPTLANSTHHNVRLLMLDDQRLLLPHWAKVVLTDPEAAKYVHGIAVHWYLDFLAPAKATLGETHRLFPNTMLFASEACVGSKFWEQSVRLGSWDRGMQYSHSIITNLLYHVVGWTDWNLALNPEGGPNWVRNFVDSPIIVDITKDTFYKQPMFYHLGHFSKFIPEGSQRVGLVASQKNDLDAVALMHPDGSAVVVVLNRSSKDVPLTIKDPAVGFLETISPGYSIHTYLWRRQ
From the text: NIH Chemical Genomics Center [NCGC]
NIH Molecular Libraries Probe Production Centers Network [MLPCN]
Assay Submitter (PI): Wei Zheng
Glucocerebrosidase (GC) catalyzes the hydrolysis of beta-glucocerebroside to glucose and ceramide in lysosomes. Mutations in the glucocerebrosidase gene result in Gaucher disease, an autosomal recessive lysosomal storage disorder. Many of the mutations encountered in patients with Gaucher disease are missense alterations that may cause misfolding, decreased stability and/or mistrafficking of this lysosomal protein. […] These inhibitors include iminosugar analogs and three non-iminosugar inhibitors identified from a previous HTS of 62,000 compounds with the wild type recombinant enzyme. However, the enhancement of enzyme activity by the chaperone action of an enzyme inhibitor must be balanced against the direct inhibition of the enzyme. An enzyme activator could also function as a chaperone by binding to the enzyme and helping to correct its misfolding and mistrafficking. While activators for GC have not yet been identified, they may have better therapeutic potential than inhibitors. Therefore the discovery and development of chemical activators may provide a new strategy for the chaperone therapy.
We have optimized a new assay using N370S mutant GC derived from the spleen of a Gaucher patient. […] In addition, the MLPCN compound library has expanded, which increases the chance of finding new and better probes.
This confirmation assay tests for compound activity in spleen homogenate containing wildtype enzyme using an alternate resorufin-based substrate.
NCGC Assay Protocol Summary:
This is a fluorogenic enzyme assay with resorufin-beta-D-glucopyranoside as the substrate and wildtype glucocerebrosidase from human spleen homogenate as the enzyme preparation. Upon the hydrolysis of this fluorogenic substrate, the resulting product, […] which can be detected by a standard fluorescence plate reader. Data were normalized to the controls for basal activity (without enzyme) and 100% activity (with enzyme). The AC50 values were determined from concentration-response data modeled with the standard Hill equation.
Assay buffer: 50 mM citric acid (titrated with potassium phosphate to pH 5.0), 100 mM potassium chloride, 10 mM sodium chloride, 1 mM magnesium chloride, 0.01% Tween-20.
1536-well assay protocol:
(1) Add 2 ul/well of spleen homogenate (27 ug final)
(2) Add 23 nL compounds in DMSO solution. The final titration was 0.5 nM to 58 uM.
(3) Add 2 ul of substrate (1 mM final)
(4) Incubate at 37C for 40 min.
(5) Add 2 ul stop solution (1M NaOH and 1M Glycine mixture, pH 10)
(6) Detect the assay plate in a ViewLux plate reader (PerkinElmer) with Ex=365 nm and Em=440nm.
Keywords: Glucocerebrosidase, beta-glucosidase, Gaucher Disease, pharmacological chaperone, chaperone therapy, high throughput screening, glucocerebrosidase inhibitor, MLSMR, MLSCN, NIH Roadmap, qHTS and NCGC

Compound	Potency	activity change, negative = inhibition
O=S(=O)(c1ccc(F)cc1)N1CCN(c2nc(-c3cccs3)nc3ccccc23)CC1	0.794 µM (active)	
Cc1cc(C)cc(N(CC(=O)NC2CCCCCC2)S(=O)(=O)c2c(C)[nH]c(=O)[nH]c2=O)c1	0.631 µM (active)	
CCCCNC(=O)c1ccc(NS(=O)(=O)c2ccccc2)cc1		7.92%
c1ccc2c(NCC3CCCO3)nc(N3CCOCC3)nc2c1 (stereo not given)		6.48%
O=S(=O)(c1ccc(Cl)cc1)N1CCN(c2nc(-c3ccc(Cl)cc3)nc3ccccc23)CC1		13.2%
O=S(=O)(c1ccccc1)N1CCN(c2nc(-c3cccs3)nc3ccccc23)CC1	0.316 µM (active)	
COc1ccc(S(=O)(=O)N2CCN(c3nc(-c4cccs4)nc4ccccc34)CC2)cc1OC	0.224 µM (active)	
O=S(=O)(c1ccccc1)N1CCN(c2nc(-c3ccc(F)cc3)nc3cc(Cl)ccc23)CC1		6.43%
NS(=O)(=O)c1ccc(S(=O)(=O)N2CCN(c3nc(-c4cccs4)nc4ccccc34)CC2)cc1	2.24 µM (active)	
Cc1cc(N2CCN(c3ncccn3)CC2)nc2ccc(NC(=O)C3CCC(C)CC3)cc12 (stereo not given)	11.2 µM (active)	
O=S(=O)(c1ccc(Cl)cc1)N1CCN(c2nc(-c3ccc(F)cc3)nc3cc(Cl)ccc23)CC1		-4.14%
Cc1cc(N2CCOCC2)nc2ccc(NC(=O)C3CCC(C)CC3)cc12 (stereo not given)	2.82 µM (active)	
COc1ccc(-c2nc(N3CCN(S(=O)(=O)c4ccc(F)cc4)CC3)c3ccccc3n2)cc1		-9.76%
CC(C)(C)C(=O)OCCNc1nc(-c2ccccc2)nc2ccccc12	2.24 µM (active)	
Cc1cc(N2CCCCC2)nc2ccc(NC(=O)C3CCC(C)CC3)cc12 (stereo not given)	7.94 µM (active)	
Cc1cc(N2CCOCC2)nc2ccc(NC(=O)CCC(=O)NC3CCCCC3)cc12		-9.8%
Cc1cc(Nc2cccc(Cl)c2)nc2ccc(NC(=O)C3CCC(C)CC3)cc12 (stereo not given)		-7.54%
Cc1ccccc1-c1nccc(NCc2cccs2)n1	14.1 µM (active)	
O=C(Nc1ccccc1)c1ccc(NS(=O)(=O)c2ccccc2)cc1		4.74%
O=S(=O)(c1ccc(Br)cc1)N1CCN(c2nc(-c3cccs3)nc3ccccc23)CC1	0.794 µM (active)	

Compound	Potency	activity change, negative = inhibition
COc1cc(OC)cc(C(=O)N[C@H](C(=O)OCC(=O)Nc2cccc(F)c2)C(C)C)c1		-8.09%
Clc1ccccc1-c1nccc(NCc2ccccc2)n1	3.98 µM (active)	
O=S(=O)(c1ccccc1C(F)(F)F)N1CCN(c2nc(-c3ccccc3)nc3ccccc23)CC1	1 µM (active)	
O=S(=O)(c1ccc2c(c1)OCCO2)N1CCN(c2nc(-c3ccccc3)nc3ccccc23)CC1	4.47 µM (active)	
CC1(C)CC(=O)C2=C(C1)c1c(ccc3ccccc13)NC2c1ccc(Br)o1 (stereo not given)		-13.8%
CCOc1ccc(N(CC(=O)NC2CCCCCC2)S(=O)(=O)c2c(C)[nH]c(=O)[nH]c2=O)cc1	1.41 µM (active)	
Cc1ccc(C)c(N2CCN(C(=O)CCC(=O)Nc3ccc4nc(N5CCOCC5)cc(C)c4c3)CC2)c1	14.1 µM (active)	
O=[N+]([O-])c1ccccc1S(=O)(=O)N1CCN(c2nc(-c3cccs3)nc3ccccc23)CC1	0.562 µM (active)	
O=[N+]([O-])c1cccc(S(=O)(=O)N2CCN(c3nc(-c4cccs4)nc4ccccc34)CC2)c1	1.12 µM (active)	
Cc1cc(C)cc(N(CC(=O)NC2CCC(C)CC2)S(=O)(=O)c2c(C)[nH]c(=O)[nH]c2=O)c1 (stereo not given)	0.398 µM (active)	
O=S(=O)(c1cccc(C(F)(F)F)c1)N1CCN(c2nc(-c3cccs3)nc3cc(Cl)ccc23)CC1		18.2%
O=S(=O)(c1ccc2c(c1)OCCO2)N1CCN(c2nc(-c3cccs3)nc3ccccc23)CC1	0.141 µM (active)	
O=S(=O)(c1ccc(Cl)cc1)N1CCN(c2nc(-c3cccs3)nc3ccccc23)CC1	1.58 µM (active) and 355 nM (active)	
CCC(C)NC(=O)COC(=O)c1ccccc1OCC(=O)Nc1ccc(Br)cc1 (stereo not given)		-9.29%
Cc1cc(N2CCOCC2)nc2ccc(NC(=O)CCC3CCCC3)cc12	3.16 µM (active)	
O=C(/C=C/c1ccc(O)cc1)c1ccc(O)cc1O	3.98 µM (active)	
CCCNC(=O)COC(=O)c1ccccc1OCC(=O)Nc1ccc(Br)cc1		-7.67%
COc1cc(OC)c2c(N)c(C#N)c(C(F)(F)C(F)(F)F)nc2c1		-0.154%
COc1ccccc1NC(=O)COc1ccccc1C(=O)Nc1ccccc1		17%
O=S(=O)(c1cccc(C(F)(F)F)c1)N1CCN(c2nc(-c3ccccc3)nc3ccccc23)CC1	8.91 µM (active)	
